Six1-Eya2 inh = qHTS Assay for Inhibitors of the Six1/Eya2 Interaction; AlphaScreen GST-Six1/His-Eya2 binding, biochemical; hits give low values; activity change, % (test concentration not listed); actives 0.56% (n = 360,000); AID 651725, 2012; in the data active means activity change below about -65%; inconclusive means mostly about -30% to -63%
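Six1/Eya2 binding was read as AlphaScreen signal after compounds were pinned into GST-Six1 plus His-tagged Eya2 (5X stock 250/500 nM) in pH 8.0 Tris/NaCl/TCEP buffer, beads added, then incubated 1 h, 37 C, dark.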
VP16 counter = VP16 counterscreen qHTS for inhibitors of ROR gamma transcriptional activity. Potency, µM (titrated, usually from 53.6 µM), hits mostly inhibitors. actives 3.5% (n = 310,000). Drosophila S2 Gal4-VP16 UAS-luciferase, luminescence, 20 h. AID 2546, 2010;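 further: Gal4-VP16 expression switched on by copper sulfate through the metallothionein promoter; nearly all actives have a fitted effect of over 50% in size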
CtBP-E1A inh = qHTS Assay for Inhibitors of the CtBP/E1A Interaction. activity change, % (no concentration beside the values). actives 0.49% (n = 340,000). AlphaScreen GST-E1A/His-CtBP binding, 1536-well; hits give low values. AID 651724, 2012; in the data active means activity change below about -65%; inconclusive means mostly about -30% to -63%
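In 5 uL wells, 23 nL compound meets equimolar GST-E1A and His-CtBP (5X stock 125 nM each) for 2 h, 37 °C. Beads (5X, 50 ug/mL) then 1 h, 37 °C, dark.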
RORg inh = qHTS for inhibitors of ROR gamma transcriptional activity; Drosophila S2 Gal4-RORgamma UAS-luciferase reporter, 20 h; Potency, µM (titrated, usually from 53.6 µM), hits mostly inhibitors; actives 5.4% (n = 310,000); further: nearly all actives have a fitted effect of over 60% in size
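Stably transfected Drosophila Schneider cells are the test system, with ROR gamma fused to Gal4 and luciferase under UAS control; luminescence is read after 20 hr of 700 uM copper sulfate induction at ambient temperature.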
PKM2 activator = qHTS Assay for Activators of Human Muscle isoform 2 Pyruvate Kinase; Pyruvate kinase PKM (Homo sapiens), P14618; purified PKM2, Kinase-Glo ATP luminescence, activation; response scale: 0% is enzyme alone, no compound; Potency, µM (titrated, usually from 57.5 µM), hits mostly activators; actives 0.34% (n = 260,000); AID 1631, 2009; further: nearly all actives have a fitted effect of over 55% in size
Target sequence (P14618 whole entry, looked up, canonical isoform): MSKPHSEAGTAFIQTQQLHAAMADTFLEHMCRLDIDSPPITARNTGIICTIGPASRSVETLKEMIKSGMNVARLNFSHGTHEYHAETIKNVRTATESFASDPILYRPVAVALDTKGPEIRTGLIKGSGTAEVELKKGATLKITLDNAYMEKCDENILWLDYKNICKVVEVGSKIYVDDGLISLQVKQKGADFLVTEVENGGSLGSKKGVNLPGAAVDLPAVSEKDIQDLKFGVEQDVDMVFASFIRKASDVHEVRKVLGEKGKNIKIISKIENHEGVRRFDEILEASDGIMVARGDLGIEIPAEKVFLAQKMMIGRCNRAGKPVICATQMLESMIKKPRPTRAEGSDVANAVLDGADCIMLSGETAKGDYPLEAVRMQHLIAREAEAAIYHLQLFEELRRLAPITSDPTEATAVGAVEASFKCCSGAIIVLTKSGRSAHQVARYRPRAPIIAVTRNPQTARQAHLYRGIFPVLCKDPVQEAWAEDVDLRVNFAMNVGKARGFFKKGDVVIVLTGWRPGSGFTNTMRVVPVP
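Purified hPK-M2 (>95% pure) converted ADP (0.1 mM final) to ATP with 0.5 mM PEP in 50 mM imidazole pH7.2, KCl, MgCl2, Tween 20, BSA; 1 h at room temperature. ATP detected by Kinase-Glo luminescence.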
Of the large screens only hits and unclear results are named; the others gave an inactive call. Sampled rows, rich in hits. Any-hit rate of the full collection: about 5.6%. Unless noted, the call rests on the fitted dose curve; in most records, active means well fitted curve in the direction sought with a large enough effect; inconclusive means small, poorly fitted or top-dose-only effect, or another doubt; inactive means no such curve, though single readings can be large; an effect the other way counts as inactive or inconclusive.

C=CC[N+]1(C)CCC23c4c5ccc(O)c4O[C@H]2C(=O)CC[C@@]3(O)C1C5 (some centres not stated)	none (no result: Six1-Eya2 inh, CtBP-E1A inh, PKM2 activator)
O=C(c1ccc2c(c1)OCO2)C1CCCN(Cc2ccccn2)C1 (configuration not stated)	VP16 counter inconclusive, RORg inh 3.2µM
Cc1cc(C(=O)CN2C(=O)c3ccccc3C2=O)c(C)n1C1CC1	VP16 counter 16µM
COc1ccc(NC(=O)C(=O)NNC(=O)C(C)Oc2ccc(Cl)cc2Cl)cc1 (configuration not stated)	VP16 counter inconclusive, RORg inh 5µM (no result: PKM2 activator)
COC(=O)COc1ccc(Cl)cc1Cl	none (no result: Six1-Eya2 inh, CtBP-E1A inh, PKM2 activator)
CCNCCNc1ccc([N+](=O)[O-])c2cccnc12	VP16 counter 20µM, RORg inh 2.8µM
O=[N+]([O-])c1ccc(N2CCCC2)c2ncccc12	none
COc1ccc(/C=C/C(=O)NC(=S)N2C[C@H]3C[C@H](C2)c2cccc(=O)n2C3)cc1	none
Cc1coc2c1CCC(C)C2 (configuration not stated)	none (no result: Six1-Eya2 inh, CtBP-E1A inh, PKM2 activator)
C[C@@H](NC(=O)[C@@H](N)Cc1ccc(O)cc1)C(=O)NCC(=O)N(C)[C@@H](Cc1ccccc1)C(=O)NCCO	none (no result: Six1-Eya2 inh, CtBP-E1A inh, PKM2 activator)
CN(C)c1ccc(/C=C/[N+](=O)[O-])cc1	VP16 counter 13µM, RORg inh 11µM
CCCCn1c(O)c(/C(CC)=N/N2CCCCC2c2cccnc2)c(=O)[nH]c1=S (configuration not stated)	VP16 counter inconclusive, RORg inh inconclusive
CCC1C2CC3C4N(C)c5ccccc5[C@]45CC(C2C5O)N3C1O (some centres not stated)	none (no result: Six1-Eya2 inh, CtBP-E1A inh, PKM2 activator)
Cc1nonc1OCCNCCNc1ccc([N+](=O)[O-])c2cccnc12	VP16 counter 5µM, RORg inh 1.8µM
C/C(=C\c1ccc(N(C)C)cc1)[N+](=O)[O-]	VP16 counter 22µM, RORg inh 7.1µM
CCCOCCN(C(=O)CCl)c1c(CC)cccc1CC	none (no result: Six1-Eya2 inh, CtBP-E1A inh, PKM2 activator)
CCOC(=O)C1OC1(C)c1ccccc1 (configuration not stated)	none (no result: Six1-Eya2 inh, CtBP-E1A inh, PKM2 activator)
O=C(/C=C/c1ccc(Cl)cc1)NC(=S)N1C[C@H]2C[C@H](C1)c1cccc(=O)n1C2	RORg inh 13µM
CCCCC/C=C\C/C=C\C/C=C\C/C=C\CCCC(=O)OCCN	VP16 counter inconclusive (no result: Six1-Eya2 inh, CtBP-E1A inh, PKM2 activator)
O=C(/C=C/c1ccc(Br)cc1)NC(=S)N1C[C@H]2C[C@H](C1)c1cccc(=O)n1C2	RORg inh 18µM
C/C(=N\N1CCCCC1c1cccnc1)c1c(O)n(C2CCCCC2)c(=S)[nH]c1=O (configuration not stated)	VP16 counter 4µM, RORg inh 3.2µM
COc1c(C)cc(C(=O)C2CCCN(Cc3ccccn3)C2)cc1C (configuration not stated)	VP16 counter 10µM, RORg inh 2µM
COC(=O)[C@]1(C)CC[C@@]2(C)CC[C@@]3(C)C4=CC=C5C(=CC(=O)C(O)=C5C)[C@@]4(C)CC[C@@]3(C)C2C1 (some centres not stated)	VP16 counter 3.5µM, RORg inh 4µM (no result: Six1-Eya2 inh, CtBP-E1A inh, PKM2 activator)
CCOP(=S)(OCC)Oc1ccc([N+](=O)[O-])cc1	none (no result: Six1-Eya2 inh, CtBP-E1A inh, PKM2 activator)
CN(C)c1ccc(C=C2C(=O)NC(=O)NC2=O)cc1	none (no result: VP16 counter, RORg inh, PKM2 activator)
COc1ccc(CCNc2oc(-c3ccc(OC)c(OC)c3)nc2P(=O)(OC)OC)cc1OC	VP16 counter inconclusive
COc1cccc(C(=O)C2CCCN(Cc3ccccn3)C2)c1 (configuration not stated)	VP16 counter inconclusive, RORg inh 3.5µM
COc1ccc(C(=O)NC(=S)N2C[C@H]3C[C@H](C2)c2cccc(=O)n2C3)cc1	RORg inh inconclusive
Oc1ccc2[nH]cc(CCCCN3CC=C(c4ccccc4)CC3)c2c1	none (no result: Six1-Eya2 inh, CtBP-E1A inh, PKM2 activator)
CC(C)Br	none (no result: Six1-Eya2 inh, CtBP-E1A inh, PKM2 activator)

Compound activity from PubChem.
